The target of experiment [1] is T1, Ephrin type-B receptor 2 (Homo sapiens) (UniProt P29323).
T1 sequence (whole entry): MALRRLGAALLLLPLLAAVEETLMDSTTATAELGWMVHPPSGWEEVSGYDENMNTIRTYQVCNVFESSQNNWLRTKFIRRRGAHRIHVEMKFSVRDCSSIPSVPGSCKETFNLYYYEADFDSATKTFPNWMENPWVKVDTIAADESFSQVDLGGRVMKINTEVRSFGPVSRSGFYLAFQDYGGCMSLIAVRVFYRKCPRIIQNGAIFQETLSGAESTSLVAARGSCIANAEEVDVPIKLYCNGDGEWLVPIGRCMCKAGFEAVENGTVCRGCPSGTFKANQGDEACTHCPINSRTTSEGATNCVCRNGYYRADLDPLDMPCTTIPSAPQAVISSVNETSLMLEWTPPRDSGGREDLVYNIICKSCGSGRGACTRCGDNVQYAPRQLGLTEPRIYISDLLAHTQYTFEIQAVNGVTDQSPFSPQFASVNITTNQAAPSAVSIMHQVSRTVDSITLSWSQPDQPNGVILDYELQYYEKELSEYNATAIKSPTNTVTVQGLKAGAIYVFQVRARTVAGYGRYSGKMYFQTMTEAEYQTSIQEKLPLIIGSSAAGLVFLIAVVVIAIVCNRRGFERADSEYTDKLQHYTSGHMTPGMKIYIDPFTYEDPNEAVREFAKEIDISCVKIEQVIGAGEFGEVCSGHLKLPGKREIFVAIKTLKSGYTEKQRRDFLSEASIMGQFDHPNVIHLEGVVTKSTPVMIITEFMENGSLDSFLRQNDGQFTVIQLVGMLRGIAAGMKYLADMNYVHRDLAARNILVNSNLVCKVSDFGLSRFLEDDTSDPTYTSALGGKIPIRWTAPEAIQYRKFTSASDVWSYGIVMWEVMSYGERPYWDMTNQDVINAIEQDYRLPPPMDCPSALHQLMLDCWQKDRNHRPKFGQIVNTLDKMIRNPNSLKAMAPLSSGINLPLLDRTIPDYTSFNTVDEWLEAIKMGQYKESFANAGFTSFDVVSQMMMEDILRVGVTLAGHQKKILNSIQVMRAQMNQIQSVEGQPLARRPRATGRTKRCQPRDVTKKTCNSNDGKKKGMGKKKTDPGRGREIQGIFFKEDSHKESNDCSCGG
The settings on record: at 1 µM.

Experiment [2] has as its target T2, Ephrin type-B receptor 3 (Homo sapiens) (UniProt P54753).
T2 sequence (whole entry): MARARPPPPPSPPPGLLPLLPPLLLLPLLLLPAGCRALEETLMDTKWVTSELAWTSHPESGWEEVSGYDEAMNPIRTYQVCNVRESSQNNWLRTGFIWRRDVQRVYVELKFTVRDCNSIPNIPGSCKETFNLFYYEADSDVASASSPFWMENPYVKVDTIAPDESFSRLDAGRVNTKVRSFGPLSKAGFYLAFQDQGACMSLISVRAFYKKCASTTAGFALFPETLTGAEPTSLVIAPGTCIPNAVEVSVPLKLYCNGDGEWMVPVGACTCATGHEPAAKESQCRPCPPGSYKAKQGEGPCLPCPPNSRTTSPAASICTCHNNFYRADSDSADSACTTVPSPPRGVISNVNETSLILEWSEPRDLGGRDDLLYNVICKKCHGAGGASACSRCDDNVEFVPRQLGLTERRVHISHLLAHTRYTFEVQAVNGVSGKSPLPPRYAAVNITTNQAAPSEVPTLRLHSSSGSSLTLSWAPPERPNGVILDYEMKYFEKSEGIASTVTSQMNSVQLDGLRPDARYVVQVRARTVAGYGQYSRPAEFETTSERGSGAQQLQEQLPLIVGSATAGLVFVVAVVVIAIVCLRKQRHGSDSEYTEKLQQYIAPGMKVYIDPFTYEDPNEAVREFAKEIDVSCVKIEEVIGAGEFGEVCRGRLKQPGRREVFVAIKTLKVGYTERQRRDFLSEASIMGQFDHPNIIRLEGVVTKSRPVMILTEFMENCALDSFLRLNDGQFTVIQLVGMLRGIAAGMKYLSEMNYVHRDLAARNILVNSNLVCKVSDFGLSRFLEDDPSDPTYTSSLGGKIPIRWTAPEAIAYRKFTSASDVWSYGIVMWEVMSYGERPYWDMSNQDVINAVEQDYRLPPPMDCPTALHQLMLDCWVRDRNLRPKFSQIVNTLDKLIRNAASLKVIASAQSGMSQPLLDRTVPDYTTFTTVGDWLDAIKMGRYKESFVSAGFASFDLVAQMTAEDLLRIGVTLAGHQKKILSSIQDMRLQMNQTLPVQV
The settings on record: at 0.1 µM.

For experiment [3], the target named is T2, Ephrin type-B receptor 3 (Homo sapiens). The conditions noted are these: at 1 µM.
The target in experiment [4] is T3, Ephrin type-B receptor 4 (Homo sapiens) (UniProt P54760).
T3 sequence (whole entry): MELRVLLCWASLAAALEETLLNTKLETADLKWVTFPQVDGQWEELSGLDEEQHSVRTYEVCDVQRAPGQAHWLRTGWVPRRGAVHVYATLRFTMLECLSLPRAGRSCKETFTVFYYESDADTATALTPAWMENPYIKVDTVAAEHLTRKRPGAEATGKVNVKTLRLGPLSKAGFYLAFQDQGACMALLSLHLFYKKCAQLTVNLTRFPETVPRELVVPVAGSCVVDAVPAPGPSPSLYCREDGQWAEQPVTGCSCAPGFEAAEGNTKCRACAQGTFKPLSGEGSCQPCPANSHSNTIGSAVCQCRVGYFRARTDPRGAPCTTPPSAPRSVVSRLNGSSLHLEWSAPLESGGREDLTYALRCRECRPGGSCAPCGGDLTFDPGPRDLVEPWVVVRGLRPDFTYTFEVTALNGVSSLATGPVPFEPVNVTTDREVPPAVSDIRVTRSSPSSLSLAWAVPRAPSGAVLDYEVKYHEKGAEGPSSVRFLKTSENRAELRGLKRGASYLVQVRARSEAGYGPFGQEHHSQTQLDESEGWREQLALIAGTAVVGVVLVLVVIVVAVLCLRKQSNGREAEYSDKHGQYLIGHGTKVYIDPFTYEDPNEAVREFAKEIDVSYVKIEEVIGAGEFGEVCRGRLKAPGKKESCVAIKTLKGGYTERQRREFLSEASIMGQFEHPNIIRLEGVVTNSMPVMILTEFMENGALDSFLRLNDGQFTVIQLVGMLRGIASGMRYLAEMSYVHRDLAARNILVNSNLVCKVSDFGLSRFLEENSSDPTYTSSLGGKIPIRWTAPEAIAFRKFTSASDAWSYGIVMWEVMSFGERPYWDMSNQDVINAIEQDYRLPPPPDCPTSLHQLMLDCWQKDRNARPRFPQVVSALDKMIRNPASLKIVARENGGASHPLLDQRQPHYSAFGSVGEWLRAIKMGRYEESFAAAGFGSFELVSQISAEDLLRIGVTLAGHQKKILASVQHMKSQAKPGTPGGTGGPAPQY
The settings on record: at 0.1 µM.

Experiment [5] deals with T3, Ephrin type-B receptor 4 (Homo sapiens). The conditions noted are these: at 1 µM.
In experiment [6] the target is Receptor tyrosine-protein kinase erbB-2 (Homo sapiens) (UniProt P04626). The conditions noted are these: at 0.1 µM.
Sequence of Receptor tyrosine-protein kinase erbB-2 (Homo sapiens) (P04626 whole entry): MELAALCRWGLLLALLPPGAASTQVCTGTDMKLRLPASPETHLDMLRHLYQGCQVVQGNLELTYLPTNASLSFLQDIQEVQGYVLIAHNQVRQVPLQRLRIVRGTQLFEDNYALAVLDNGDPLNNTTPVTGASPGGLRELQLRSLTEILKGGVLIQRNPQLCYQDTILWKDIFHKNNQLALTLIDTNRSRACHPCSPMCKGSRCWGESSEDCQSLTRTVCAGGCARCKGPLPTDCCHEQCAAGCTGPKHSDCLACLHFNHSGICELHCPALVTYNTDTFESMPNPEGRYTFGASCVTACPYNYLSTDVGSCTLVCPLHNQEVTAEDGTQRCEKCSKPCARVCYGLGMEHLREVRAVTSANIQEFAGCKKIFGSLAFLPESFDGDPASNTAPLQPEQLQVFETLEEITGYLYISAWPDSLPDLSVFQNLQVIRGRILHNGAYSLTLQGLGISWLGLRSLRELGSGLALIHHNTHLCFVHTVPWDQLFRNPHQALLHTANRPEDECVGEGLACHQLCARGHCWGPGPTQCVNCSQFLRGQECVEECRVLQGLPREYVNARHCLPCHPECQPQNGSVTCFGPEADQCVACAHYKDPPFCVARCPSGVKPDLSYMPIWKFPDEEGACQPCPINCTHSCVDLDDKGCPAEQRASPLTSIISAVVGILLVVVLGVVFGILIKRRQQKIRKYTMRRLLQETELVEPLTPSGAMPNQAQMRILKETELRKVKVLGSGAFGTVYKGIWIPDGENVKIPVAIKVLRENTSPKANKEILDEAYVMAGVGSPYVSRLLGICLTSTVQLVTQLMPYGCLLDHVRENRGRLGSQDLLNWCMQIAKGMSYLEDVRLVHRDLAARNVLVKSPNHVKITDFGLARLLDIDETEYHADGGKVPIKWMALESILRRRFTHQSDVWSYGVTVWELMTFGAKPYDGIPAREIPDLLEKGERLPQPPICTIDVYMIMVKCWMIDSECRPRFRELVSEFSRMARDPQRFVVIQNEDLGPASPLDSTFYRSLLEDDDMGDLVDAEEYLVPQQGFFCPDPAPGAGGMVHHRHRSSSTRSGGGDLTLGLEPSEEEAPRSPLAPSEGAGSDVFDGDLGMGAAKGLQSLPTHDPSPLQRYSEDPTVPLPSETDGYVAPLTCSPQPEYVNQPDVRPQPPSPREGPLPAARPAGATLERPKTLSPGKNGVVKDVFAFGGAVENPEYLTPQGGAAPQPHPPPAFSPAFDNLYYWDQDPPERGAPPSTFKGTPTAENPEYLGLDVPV
Experiment [7] shares this target. The conditions noted are these: at 1 µM.
The target in experiment [8] is Receptor tyrosine-protein kinase erbB-4 (Homo sapiens) (UniProt Q15303). The settings on record: at 0.1 µM.
Sequence of Receptor tyrosine-protein kinase erbB-4 (Homo sapiens) (Q15303 whole entry): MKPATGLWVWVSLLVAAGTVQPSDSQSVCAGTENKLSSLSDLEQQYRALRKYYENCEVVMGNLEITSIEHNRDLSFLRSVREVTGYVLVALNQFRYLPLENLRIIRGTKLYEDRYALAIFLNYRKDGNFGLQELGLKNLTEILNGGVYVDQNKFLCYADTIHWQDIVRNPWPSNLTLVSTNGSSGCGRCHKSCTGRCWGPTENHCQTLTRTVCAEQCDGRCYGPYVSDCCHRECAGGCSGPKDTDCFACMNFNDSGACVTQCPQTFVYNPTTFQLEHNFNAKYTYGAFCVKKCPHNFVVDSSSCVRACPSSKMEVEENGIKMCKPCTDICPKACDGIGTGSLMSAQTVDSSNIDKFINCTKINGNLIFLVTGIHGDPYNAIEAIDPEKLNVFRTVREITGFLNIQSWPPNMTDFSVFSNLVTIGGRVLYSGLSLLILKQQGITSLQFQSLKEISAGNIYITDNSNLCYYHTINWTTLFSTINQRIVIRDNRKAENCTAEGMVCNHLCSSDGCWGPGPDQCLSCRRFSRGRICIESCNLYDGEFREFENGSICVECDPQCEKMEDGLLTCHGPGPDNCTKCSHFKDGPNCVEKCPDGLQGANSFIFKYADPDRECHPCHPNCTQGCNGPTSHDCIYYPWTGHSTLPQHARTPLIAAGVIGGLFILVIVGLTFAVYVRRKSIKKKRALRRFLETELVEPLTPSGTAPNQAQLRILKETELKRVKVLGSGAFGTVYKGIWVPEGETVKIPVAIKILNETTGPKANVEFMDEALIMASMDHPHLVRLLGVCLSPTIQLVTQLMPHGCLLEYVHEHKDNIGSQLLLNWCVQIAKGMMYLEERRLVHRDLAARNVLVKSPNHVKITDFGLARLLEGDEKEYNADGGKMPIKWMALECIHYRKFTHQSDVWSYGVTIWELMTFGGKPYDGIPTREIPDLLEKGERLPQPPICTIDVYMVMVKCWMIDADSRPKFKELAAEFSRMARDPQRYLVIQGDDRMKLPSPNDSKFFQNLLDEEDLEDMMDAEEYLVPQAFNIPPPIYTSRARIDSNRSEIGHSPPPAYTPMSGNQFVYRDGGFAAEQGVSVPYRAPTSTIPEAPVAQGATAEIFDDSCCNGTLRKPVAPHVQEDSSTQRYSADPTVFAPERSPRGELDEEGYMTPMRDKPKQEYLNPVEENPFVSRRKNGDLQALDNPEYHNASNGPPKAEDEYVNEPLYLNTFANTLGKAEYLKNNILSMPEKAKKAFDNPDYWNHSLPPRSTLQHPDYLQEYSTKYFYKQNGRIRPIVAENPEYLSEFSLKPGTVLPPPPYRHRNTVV
Experiment [9] has the same target. The settings on record: at 1 µM.
The target in experiment [10] is Tyrosine-protein kinase Fer (Homo sapiens) (UniProt P16591). The conditions noted are these: at 0.1 µM.
Sequence of Tyrosine-protein kinase Fer (Homo sapiens) (P16591 whole entry, looked up): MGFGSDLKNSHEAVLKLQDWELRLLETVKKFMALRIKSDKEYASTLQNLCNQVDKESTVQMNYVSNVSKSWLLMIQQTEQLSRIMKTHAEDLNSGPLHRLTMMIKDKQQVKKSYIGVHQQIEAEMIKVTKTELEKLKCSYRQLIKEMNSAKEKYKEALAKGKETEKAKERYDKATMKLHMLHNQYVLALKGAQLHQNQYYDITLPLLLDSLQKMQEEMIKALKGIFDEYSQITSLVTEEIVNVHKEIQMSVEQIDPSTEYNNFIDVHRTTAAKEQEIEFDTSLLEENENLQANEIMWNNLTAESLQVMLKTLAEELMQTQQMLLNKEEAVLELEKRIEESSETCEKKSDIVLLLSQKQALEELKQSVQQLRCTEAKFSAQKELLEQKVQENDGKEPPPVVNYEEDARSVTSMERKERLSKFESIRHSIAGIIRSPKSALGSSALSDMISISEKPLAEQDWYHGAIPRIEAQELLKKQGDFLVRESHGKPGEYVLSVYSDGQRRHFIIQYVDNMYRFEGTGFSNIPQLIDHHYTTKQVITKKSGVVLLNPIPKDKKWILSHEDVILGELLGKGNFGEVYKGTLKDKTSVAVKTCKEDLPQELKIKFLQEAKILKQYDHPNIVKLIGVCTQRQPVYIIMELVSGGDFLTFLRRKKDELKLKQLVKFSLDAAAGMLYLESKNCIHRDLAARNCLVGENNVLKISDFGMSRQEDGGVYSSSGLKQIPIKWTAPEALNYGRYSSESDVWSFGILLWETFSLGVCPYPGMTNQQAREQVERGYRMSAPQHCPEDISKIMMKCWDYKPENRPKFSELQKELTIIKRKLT
The target is the same in experiment [11]. The settings on record: at 1 µM.
Experiment [12] deals with Tyrosine-protein kinase Fes/Fps (Homo sapiens) (UniProt P07332). The conditions noted are these: at 0.1 µM.
For experiment [13] the target is unchanged. The conditions noted are these: at 1 µM.
Experiment [14] has as its target Fibroblast growth factor receptor 1 (Homo sapiens) (UniProt P11362). The settings on record: at 0.1 µM.
Experiment [15] shares this target. The settings on record: at 1 µM.
The target in experiment [16] is Fibroblast growth factor receptor 2 (Homo sapiens) (UniProt P21802). The conditions noted are these: at 0.1 µM.
Sequence of Fibroblast growth factor receptor 2 (Homo sapiens) (P21802 22-821 limits assumed): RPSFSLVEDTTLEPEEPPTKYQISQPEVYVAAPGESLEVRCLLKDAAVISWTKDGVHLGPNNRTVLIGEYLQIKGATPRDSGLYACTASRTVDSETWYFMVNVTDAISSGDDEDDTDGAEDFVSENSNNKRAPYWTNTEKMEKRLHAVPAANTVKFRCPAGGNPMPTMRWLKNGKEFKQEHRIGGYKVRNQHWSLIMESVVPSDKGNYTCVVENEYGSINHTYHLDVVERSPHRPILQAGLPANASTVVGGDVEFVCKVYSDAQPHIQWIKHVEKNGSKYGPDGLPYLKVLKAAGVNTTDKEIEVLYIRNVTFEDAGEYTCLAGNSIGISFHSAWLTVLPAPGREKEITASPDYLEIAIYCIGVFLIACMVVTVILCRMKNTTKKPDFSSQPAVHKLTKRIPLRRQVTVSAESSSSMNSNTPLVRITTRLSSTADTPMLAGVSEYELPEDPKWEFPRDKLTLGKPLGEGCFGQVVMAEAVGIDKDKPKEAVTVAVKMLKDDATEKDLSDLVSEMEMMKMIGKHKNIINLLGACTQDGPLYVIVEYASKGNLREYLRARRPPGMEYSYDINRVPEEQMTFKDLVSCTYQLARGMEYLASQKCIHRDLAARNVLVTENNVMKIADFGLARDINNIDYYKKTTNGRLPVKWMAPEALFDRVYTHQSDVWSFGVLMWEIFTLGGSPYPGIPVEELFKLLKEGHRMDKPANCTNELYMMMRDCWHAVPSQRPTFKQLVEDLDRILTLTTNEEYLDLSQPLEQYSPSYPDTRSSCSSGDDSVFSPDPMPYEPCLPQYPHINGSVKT
The target is the same in experiment [17]. The settings on record: at 1 µM.
In experiment [18] the target is Fibroblast growth factor receptor 3 (Homo sapiens) (UniProt P22607). The conditions noted are these: at 0.1 µM.
Experiment [19] has the same target. The settings on record: at 1 µM.
The target of experiment [20] is Fibroblast growth factor receptor 4 (Homo sapiens) (UniProt P22455). The conditions noted are these: at 0.1 µM.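 Also: values are mean percent inhibition of FGFR4.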
Sequence of Fibroblast growth factor receptor 4 (Homo sapiens) (P22455 22-802 limits assumed): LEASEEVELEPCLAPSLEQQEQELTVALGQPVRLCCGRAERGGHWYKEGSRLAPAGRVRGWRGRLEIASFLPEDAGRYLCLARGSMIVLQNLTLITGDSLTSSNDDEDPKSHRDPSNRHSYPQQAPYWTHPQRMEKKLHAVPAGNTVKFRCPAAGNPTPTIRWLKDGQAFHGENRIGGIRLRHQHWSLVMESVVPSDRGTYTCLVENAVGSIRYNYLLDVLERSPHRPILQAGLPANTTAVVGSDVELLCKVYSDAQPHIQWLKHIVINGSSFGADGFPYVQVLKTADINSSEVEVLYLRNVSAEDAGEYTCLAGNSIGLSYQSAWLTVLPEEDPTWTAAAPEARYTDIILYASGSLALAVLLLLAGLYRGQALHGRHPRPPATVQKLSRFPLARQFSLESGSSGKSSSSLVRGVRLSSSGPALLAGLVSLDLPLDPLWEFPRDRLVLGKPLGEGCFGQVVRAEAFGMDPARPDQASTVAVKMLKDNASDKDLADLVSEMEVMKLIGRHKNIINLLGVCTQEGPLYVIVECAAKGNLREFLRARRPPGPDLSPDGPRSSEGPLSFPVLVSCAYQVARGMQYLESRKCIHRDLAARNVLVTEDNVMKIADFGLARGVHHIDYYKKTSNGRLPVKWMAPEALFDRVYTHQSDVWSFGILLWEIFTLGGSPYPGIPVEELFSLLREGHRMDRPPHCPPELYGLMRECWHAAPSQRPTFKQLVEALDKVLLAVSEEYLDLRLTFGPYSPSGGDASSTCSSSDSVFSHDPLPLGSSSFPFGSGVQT

As for `Fc1ccc(-c2ncn(CCCN3CCOCC3)c2-c2ccncc2)cc1`, the inhibition in experiment [1] was -5.28%; in [2] it was 2.51%; in experiment [3] it was -2.79%; in experiment [4], 0.93%; in experiment [5], -0.14%; in experiment [6], -0.2%. For the same compound, the inhibition in experiment [7] is -6.58%; in experiment [8] it was 4.44%; in [9], 4.14%; in experiment [10], 0.26%; in experiment [11], -1.08%; in [12], -0.1%. In addition, the inhibition in experiment [13] is -0.6%; in experiment [14], 0.01%; in [15] it was -2.73%; in experiment [16], -1.34%; in [17] it was 2.45%; in [18], 0.86%. In addition, the inhibition in experiment [19] is 2.18%; in [20], -3%.

On to `COc1cc(C)c(N(C)C(=O)CN(C)C)cc1Nc1nc(Nc2cccc(F)c2C(N)=O)c2cc[nH]c2n1`, for which the inhibition in experiment [1] was 4.5%; in experiment [2], -1.17%; in [3], -3.39%; in [4], -2.25%; in experiment [5] it was -3.91%; in [6], -0.03%. In addition, the inhibition in experiment [7] is -3.53%; in [8], 4.41%; in [9], 4.97%; in experiment [10], 9.81%; in [11], 23%; in experiment [12], 5.04%. In addition, the inhibition in [13] was 10.7%; in experiment [14] it was 0.07%; in [15], -3.58%; in experiment [16], -2.28%; in experiment [17], -2.01%; in [18], -0.36%. Moreover, the inhibition in experiment [19] is -2.8%; in experiment [20] it was -3.66%.

Regarding `COc1ccc(-c2ccc3c(NC(=O)C4CC4)n[nH]c3n2)cc1`, the inhibition is 5.25% in [1]; 3.22% in experiment [2]; 2.79% in [3]; 1.54% in experiment [4]; -0.15% in experiment [5]; 2.9% in experiment [6]. In addition, the inhibition in experiment [7] was determined as 3.27%; in experiment [8], 4.2%; in [9], 3.94%; in experiment [10] it was 2%; in experiment [11], 3.63%; in [12], 0.69%. Moreover, the inhibition was 0.62% in [13]; -1.21% in experiment [14]; 0.21% in experiment [15]; 0.09% in experiment [16]; 0.42% in experiment [17]; 1.8% in [18]. Further, the inhibition in experiment [19] is 0.95%; in experiment [20], -0.34%.

For the compound `c1ccc(-c2n[nH]cc2-c2ccnc(-c3ccc(OCCN4CCOCC4)cc3)c2)nc1`, the inhibition in [1] is 5.59%; in [2], -5.09%; in [3] it was -7.2%; in [4], -1.67%; in experiment [5], 0.63%; in experiment [6], -3.69%. Besides, the inhibition in [7] was -4.37%; in experiment [8], 3.65%; in experiment [9], 2.65%; in [10], 7.06%; in experiment [11], 5.42%; in experiment [12] it was 0.55%. The inhibition in experiment [13] came to 0.54%; in experiment [14] it was 3.52%; in experiment [15] it was 5.55%; in [16] it was 4.12%; in experiment [17] it was 7.12%; in [18] it was 3.61%. The results for the inhibition in experiment [19] and in experiment [20] were 5.31% and 4.68%, respectively.

`Fc1ccc(-c2ncn(C3CCNCC3)c2-c2ccnc(Oc3ccc(F)c(F)c3)n2)cc1`: the inhibition in experiment [1] is 8.76%; in experiment [2], -0.46%; in experiment [3], 1.58%; in experiment [4], -4.11%; in experiment [5], 0.57%; in experiment [6] it was 3.82%. In addition, the inhibition in [7] turned out to be 3.63%; in [8], 1.82%; in experiment [9] it was 5.03%; in experiment [10], 1.43%; in experiment [11], 3.96%; in experiment [12], 2.73%. The inhibition in experiment [13] is 2.2%; in [14], -3.39%; in experiment [15], 0.21%; in [16], 0.37%; in experiment [17], 2.12%; in experiment [18] it was 0.74%. Further, the inhibition in [19] was 2.67%; in experiment [20] it was -2.57%.

Regarding `Nc1nccc(-c2c(-c3ccc(F)cc3)ncn2C2CCC(O)CC2)n1` (stereo not given), the inhibition in [1] was 35.9%; in experiment [2] it was 1.08%; in experiment [3] it was 32.1%; in [4], 2.5%; in experiment [5], 14.7%; in experiment [6] it was -3.17%. Besides, the inhibition in [7] was 4.64%; in [8], 6.79%; in experiment [9], 45.9%; in [10] it was 5.39%; in [11] it was 19.8%; in experiment [12], -2.78%. Also, the inhibition in experiment [13] was -2.56%; in [14], 0.56%; in [15], 11.3%; in [16], -2.57%; in experiment [17] it was 1.23%; in [18], -0.35%. Further, the inhibition in experiment [19] is 1.39%; in experiment [20], 2.77%.
